Measured values taken from PubChem BioAssay.
Results filed as inconclusive are left out. The source made the active and inactive calls.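 How the source made its calls, unless noted: active means viability at or below 27.92% in each of two runs, the all-compound median minus 4 SD; inconclusive means no clear call, values can overlap the other calls; inactive means the rest.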

Assays:
[1] = reducers of endogenous Her2 protein level, primary screen, SKBR3 breast tumor cells, AlphaScreen, ATP viability (AID 461;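 active means Her2 level under about 52% in both replicate screens, with viability over 70% of control, limit read from the data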;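 on Her2 level: lower value means less Her2 protein in the cells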;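 on viability: percent of carrier control wells set as 100% viability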); settings: 18-24 h, measured here: SKBR3 viability, ATP luminescence, at 10 µM
[2] = biological target: Receptor tyrosine-protein kinase erbB-2 (Homo sapiens) (UniProt P04626); experiment: as above; settings: 18-24 h, at 10 µM, stronger effect = lower value
[3] = SK-BR-3 cell growth inhibitors, pilot screen, 24 h, human (AID 572;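 active means viability at or below 10% of carrier control in both of two separate runs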;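 further: compound exposure lasted between 18 and 24 h rather than exactly 24 h; 100% = carrier-treated control wells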); settings: SK-BR-3 viability, CellTiter-Glo luminescence, at 10 µM, stronger effect = lower value
[4] = HUVEC growth inhibition – cell-based, human, primary screen (AID 575;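 active means viability at or below 30% in both replicate assays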;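 further: 100% = median of untreated cell wells with 0.1% DMSO on each plate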); settings: HUVEC proliferation, CellTiter-Glo luminescence, 72 h; at 10 µM; stronger effect = lower value
[5] = growth inhibitors of H69AR lung tumor, primary screen, human, duplicate replicates (AID 580;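 active means viability at or under a set limit in both replicates, limit being median viability minus 3 SD, cut at about 48% in these data, passing the limit was not always enough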;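 further: 100% = mean luminescence of untreated wells and 0% = no signal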); settings: H69AR lung tumor cells viability, ATP luminescence, 72 h; at 10 µM; stronger effect = lower value
[6] = reversal of MRP1-mediated doxorubicin resistance, pilot screen, H69AR cells, doxorubicin co-treatment (AID 601;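 active means viability loss from added drug above about 55%, and viability with drug at most 40%, in both replicates, limit read from the data, passing the limit was not always enough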); settings: CellTiter-Glo, 72 h, at 10 µM; for differential viability (reversal): stronger effect = higher value
[7] = 384-well plate pilot, post-Golgi transport modulator project, inhibition of yeast transport mutant growth (AID 636; in the data active means inhibition above about 31%); settings: absorbance 615 nm, about 18 h, stronger effect = higher value
[8] = growth suppression of yeast trafficking mutant, preliminary HTS, modulators of trafficking downstream of Golgi apparatus project, 1536-format plate, OD 615 nm (AID 637; in the data active means inhibition above about 30%); settings: yeast transport mutant growth, absorbance 615 nm, 18 h; stronger effect = higher value
[9] = OD615 S. cerevisiae growth inhibition, permissive medium, pilot counter-assay, permissive growth control for S. cerevisiae lifespan shortening project (AID 705;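 active means growth inhibition above 25% in both replicates, a cutoff set 3 SD above the mean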); settings: OD615, 24 h, at 10 µM, stronger effect = higher value
[10] = Restrictive medium S. cerevisiae growth inhibition, OD615, pilot screen of yeast lifespan reduction project, restrictive growth control (AID 706;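 active means growth inhibition above a set limit, 3 SD over mean compound inhibition, in both replicates, cut at about 43% in these data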;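 further: modified DeaD lifespan yeast strain shifted to restrictive glucose medium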); settings: OD615, 48 h, at 10 µM, stronger effect = higher value
[11] = viability gain of MRP-1-high H69AR cells under doxorubicin, pilot screen, MRP-1 activator project, CellTiter-Glo, duplicate (AID 807;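 active means viability increase at or above a cutoff of the median across tested compounds plus 3 SD, cut at about 8.5% in these data, passing the limit was not always enough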;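 further: compound pretreatment 18-22 h then 72 h combined with doxorubicin; 0% = doxorubicin alone and 100% = vehicle without doxorubicin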); settings: H69AR viability with doxorubicin, CellTiter-Glo luminescence; at 10 µM; stronger effect = higher value
[12] = growth suppression of beta-catenin knockout HCT116, pilot screen, human colon tumor cells (AID 823;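 active means cell viability at or below a set limit in both duplicate runs, the limit being the all-compound median minus 4 SD, cut at about 23% in these data, passing the limit was not always enough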;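 further: 0% = wells killed by 20 µM Hyamine and 100% = untreated DMSO cell wells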); settings: CellTiter-Glo, 60 h, at 10 µM, stronger effect = lower value
[13] = growth suppression of PTEN-deleted HCT116, pilot screen, cell-based, HCT116 clonal line, CellTiter-Glo (AID 824); settings: 60 h, at 10 µM, stronger effect = lower value;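 further: 0% = 20 µM Hyamine control and 100% = vehicle cell control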
[14] = inhibitors of the yeast RAM network, pilot screen, dse1pr::URA3 reporter, 5-FOA selection (AID 869;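 active means inhibition over a set limit, the all-compound mean plus 3 SD, in both replicate runs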;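 further: 0% = DMSO wells with no growth and 100% = 10 µM 1-NA-PP1 with full growth; RAM network block rescues cells from 5-FOA so hits raise OD615 growth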); settings: S. cerevisiae dse1pr::URA3 5-FOA growth, OD615, 2 d; at 10 µM; stronger effect = higher value; strain carries analog-sensitive mutant Cbk1 kinase
[15] = RAM signaling pathway blockade in yeast – S. cerevisiae, Pdr1DBD-CYC8 efflux-inhibited sensitized strain, primary screen (AID 1298;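 active means RAM network inhibition above 8.4% in each of two replicates, 3 SD over the compound average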;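 further: 0% = DMSO untreated cells without growth and 100% = 10 µM 1-NA-PP1 full growth; higher means more yeast growth rescued from 5-FOA killing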); settings: S. cerevisiae cbk1-as DSE1-URA3 strain, 5-FOA growth OD615, 2 d; at 50 µM; stronger effect = higher value
[16] = H69AR cells + 2 uM doxorubicin, measured here: viability with 2 uM doxorubicin, stronger effect = lower value
[17] = H69AR cells, compound alone cytotoxicity

Sequence of Receptor tyrosine-protein kinase erbB-2 (Homo sapiens) (P04626 whole entry, looked up): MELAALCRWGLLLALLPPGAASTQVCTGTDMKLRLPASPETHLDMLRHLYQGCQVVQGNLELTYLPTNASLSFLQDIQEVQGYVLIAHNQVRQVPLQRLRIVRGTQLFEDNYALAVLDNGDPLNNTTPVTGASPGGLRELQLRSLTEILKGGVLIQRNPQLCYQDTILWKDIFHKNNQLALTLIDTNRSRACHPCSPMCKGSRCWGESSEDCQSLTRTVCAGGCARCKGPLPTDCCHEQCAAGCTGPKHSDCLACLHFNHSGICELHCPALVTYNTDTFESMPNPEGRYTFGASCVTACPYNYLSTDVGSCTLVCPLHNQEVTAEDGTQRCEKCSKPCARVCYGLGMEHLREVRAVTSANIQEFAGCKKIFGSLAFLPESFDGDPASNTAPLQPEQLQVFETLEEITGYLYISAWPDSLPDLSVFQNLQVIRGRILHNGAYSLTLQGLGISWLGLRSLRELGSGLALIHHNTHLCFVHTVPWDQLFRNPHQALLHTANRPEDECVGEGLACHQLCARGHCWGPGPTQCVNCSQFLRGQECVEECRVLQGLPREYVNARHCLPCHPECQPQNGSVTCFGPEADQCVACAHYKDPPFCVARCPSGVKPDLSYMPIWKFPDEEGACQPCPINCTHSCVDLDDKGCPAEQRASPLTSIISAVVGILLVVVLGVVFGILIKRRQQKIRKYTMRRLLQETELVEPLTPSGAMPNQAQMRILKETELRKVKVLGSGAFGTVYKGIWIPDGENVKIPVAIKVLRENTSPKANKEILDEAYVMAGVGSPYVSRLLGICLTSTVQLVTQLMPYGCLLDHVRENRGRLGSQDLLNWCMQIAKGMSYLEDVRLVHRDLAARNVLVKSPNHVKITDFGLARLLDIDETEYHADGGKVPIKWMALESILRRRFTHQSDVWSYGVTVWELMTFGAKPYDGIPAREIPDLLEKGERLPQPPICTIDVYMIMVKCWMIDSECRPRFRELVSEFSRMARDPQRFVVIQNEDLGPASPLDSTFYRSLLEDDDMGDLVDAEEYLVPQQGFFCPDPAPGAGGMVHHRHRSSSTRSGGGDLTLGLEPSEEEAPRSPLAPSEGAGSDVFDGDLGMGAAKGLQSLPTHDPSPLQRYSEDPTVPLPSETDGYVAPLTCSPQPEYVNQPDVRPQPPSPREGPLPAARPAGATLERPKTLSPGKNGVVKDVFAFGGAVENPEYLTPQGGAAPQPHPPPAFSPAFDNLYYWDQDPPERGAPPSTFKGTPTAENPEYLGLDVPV

Row | Compound | viability [1] | Her2 level [2] | viability [3] | viability [4] | viability [5] | differential viability (reversal) ([6]; H69AR cells + 2 uM doxorubicin) | viability [6, 16] | viability [6, 17] | inhibition [7] | inhibition [8] | growth inhibition [9] | growth inhibition [10] | viability increase [11] | viability [12] | viability [13] | inhibition [14] | RAM network inhibition [15]
1 | CCOC(=O)N1CCC(NC(=O)c2cc(C(=O)NC3CCCC3)ccc2CO)CC1 | 97.5% | 104% (inactive) | 97.5% (inactive) | 97.4% (inactive) | 92.8% (inactive) | 5.52% (inactive) | 87.3% | 92.8% | -6.8% (inactive) | 6% (inactive) | 3.62% (inactive) | -3.18% (inactive) | -0.72% (inactive) | 92.1% (inactive) | 90.2% (inactive) | 1.87% (inactive) | 1.13% (inactive)
2 | COc1ccc(C2CC(c3cccs3)n3nc(N)nc3N2)cc1 (stereo not given) | 113% | 102% (inactive) | 113% (inactive) | 89.3% (inactive) | 91.4% (inactive) | 7.99% (inactive) | 83.4% | 91.4% | -2.4% (inactive) | -6.39% (inactive) | 2.05% (inactive) | 17% (inactive) | -1.71% (inactive) | 94.2% (inactive) | 82.2% (inactive) | 0.275% (inactive) | 8.26% (inactive)
3 | CCn1cc(C(=O)NCc2ccccc2OC)c(=O)c2cc(S(=O)(=O)N(C)C)ccc21 | 78.5% | 89% (inactive) | 78.5% (inactive) | 78.3% (inactive) | 77.6% (inactive) | 9.22% (inactive) | 68.4% | 77.6% | -5.6% (inactive) | 0.17% (inactive) | -8.34% (inactive) | -17.1% (inactive) | -5.34% (inactive) | 87.1% (inactive) | 85.5% (inactive) | 1.88% (inactive) | 2.36% (inactive)
4 | CC(=O)N(c1ccc(Br)cc1)C1C=CS(=O)(=O)C1 (stereo not given) | 100% | 96% (inactive) | 100% (inactive) | 87.9% (inactive) | 88.8% (inactive) | 4.71% (inactive) | 84.1% | 88.8% | -5.33% (inactive) | 1.5% (inactive) | -6.33% (inactive) | -16.4% (inactive) | -0.84% (inactive) | 107% (inactive) | 96% (inactive) | 2.17% (inactive) | -0.25% (inactive)
5 | CCN(CC)C(=O)C1CCCc2c1[nH]c1ccc(Cl)cc21 (stereo not given) | 102% | 91% (inactive) | 102% (inactive) | 67.1% (inactive) | 76.6% (inactive) | 5.98% (inactive) | 70.6% | 76.6% | 8.13% (inactive) | 44% (active) | -16% (inactive) | -4.67% (inactive) | -4.93% (inactive) | 66.5% (inactive) | 60.8% (inactive) | 0.455% (inactive) | 1.57% (inactive)
